{"source": "the supplement of paper PMC10646978", "note": "A number with no mark means an inactive call.", "data": [{"test_system": "RAW-Dual (murine macrophage reporter line)", "test": "viability score (confluency relative to resting cells, overnight) (fraction); higher = more viable, active = viable (0.7 or more)", "details": "modulator concentration 10 µM", "in_short": "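Two confluency masks, generated with IncuCyte software over all imaged wells, were applied to IncuCyte images of RAW-Dual macrophages. The cells, in 384-well plates, had been exposed overnight to 10 μM final compound. The viability score is confluency as a fraction of resting cells, and a compound met the cutoff only with both masks above 70% of resting cells.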", "values": [{"smiles": "O=C1OCCN1C1CCN(C(=O)C2(c3ccc(F)cc3)CC2)C1", "note": "(stereo unspecified)", "viability score": "0.951 (active)"}, {"smiles": "Cl.O=C1Cc2cc(CCN3CCN(c4nsc5ccccc45)CC3)c(Cl)cc2N1", "viability score": "0.983 (active)"}, {"smiles": "COc1ccc(CNC(=O)NCC#CCOc2cccc(C(F)(F)F)c2)cc1OC", "viability score": "1.01 (active)"}, {"smiles": "CS(=O)(=O)N(CC(=O)Nc1ccccc1Br)c1ccc(Cl)c(C(F)(F)F)c1", "viability score": "0.999 (active)"}, {"smiles": "CN(C)CCCN(C(=O)Cc1ccc(F)cc1)c1nc2ccc(Cl)cc2s1.Cl", "viability score": 0.0615}, {"smiles": "CC1CN(Cc2ccccn2)CCC1=O", "note": "(stereo unspecified)", "viability score": "1.01 (active)"}, {"smiles": "C[C@@H](O[C@H]1OCCN(Cc2n[nH]c(=O)[nH]2)[C@H]1c1ccc(F)cc1)c1cc(C(F)(F)F)cc(C(F)(F)F)c1", "viability score": "1.02 (active)"}, {"smiles": "c1ccc(-c2ccc(C(c3ccccc3)n3ccnc3)cc2)cc1", "note": "(stereo unspecified)", "viability score": "1 (active)"}, {"smiles": "CC(C)(C)NC[C@H](O)COc1nsnc1N1CCOCC1.O=C(O)/C=C\\C(=O)O", "viability score": "0.992 (active)"}, {"smiles": "Cc1cccc(NC(=O)Cc2nnc(NC(=O)Nc3ccc(F)cc3)s2)c1", "viability score": "1.01 (active)"}, {"smiles": "Cc1ccc(C2(c3ccc(C)cc3)CC2C(=O)Nc2cccnc2)cc1", "note": "(stereo unspecified)", "viability score": "0.998 (active)"}, {"smiles": "O=[N+]([O-])c1ccc(CSc2nc3ccccc3[nH]2)cc1", "viability score": "0.995 (active)"}, {"smiles": "O=C(Nc1cc2c(cc1Cl)OCCO2)c1cc(Cl)ccc1O", "viability score": "1.01 (active)"}, {"smiles": "O=C(NCCCO)C(=O)Nc1ccccc1F", "viability score": "1 (active)"}, {"smiles": "CC12CC3CC(C)(C1)CC(N)(C3)C2", "note": "[Prestw-978]", "viability score": "0.979 (active)"}, {"smiles": "COc1ccc(N(CC(=O)NCCSCc2cccc(Cl)c2)S(C)(=O)=O)cc1Cl", "viability score": "1 (active)"}]}]}
